# Test results: PubChem BioAssay
# Several values for one entry are separate records, joined by “and”; a condition that tells them apart may be missing. Equal values may be shown once. Activity calls are given as the source filed them.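 Rule for the calls, unless noted: active = compounds whose cell count with miR-34 switched on is under 0.7 times the count with it off; inactive = the rest.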 Starred links: 1 amine or outer side, 2 acyl side, 3 side chain; linkers in the order of their positions; H or OH if unused. Positions of bridges follow the written chain, without caps; N, C: chain ends. Non-standard residues stand in square brackets, D forms with d. Residues, ends and D or L forms follow the SMILES beside them. Chains are numbered I, II in the order given. Actinocin(9to1) = Cc1c2oc3c(C)ccc(C(=O)[*:1])c3nc-2c(C(=O)[*:2])c(N)c1=O; NMeV = CN[C@H](C(=O)O)C(C)C; Sar = CNCC(=O)O
# How the values were obtained:
# [1] = sensitizers of A549 cells to miR-34 induction, primary screen, imaging, A549 dox-inducible miR-34, nuclei and caspase counts (AID 1347080); conditions: A549 miR-34 inducible, Hoechst nuclei count, 48 h
# [2] = survival rescue of mitochondrial mutant cells in low glucose, primary screen, MELAS cybrids, Rieske KO mouse fibroblasts, CellTiter-Glo (AID 1508586;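 active = mean z-score across replicates of 1.96 or higher in either the MELAS or the Rieske mutant cell line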;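 note: z relative to plate mean and SD of compound and empty wells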)
# [3] = viability rescue of complex I mutant cybrids, primary screen, cell-based, galactose medium, ATP luminescence (AID 1645843;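 active = z-score of at least 1.8 in each of two replicates, scored against plate mean and spread of sample wells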;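 note: positive z means more ATP and so rescue of galactose-driven cybrid death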); conditions: complex I mutant cybrid cells, 72 h, stronger effect = higher value
# [4] = biological target: NAD(+) hydrolase SARM1 (Homo sapiens) (UniProt Q6SZW1); experiment: SARM1 TIR NADase inhibitors, cell lysate, NAD-Glo luminescence (AID 1508614;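 active = compound whose remaining NAD level is above about 45 nM, limit read from the data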;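 note: higher remaining NAD means stronger inhibition of SARM1 NADase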); conditions: SAM-TIR HEK293T lysate NADase, at 1 µM, stronger effect = higher value
# Chain of NAD(+) hydrolase SARM1 (Homo sapiens) (Q6SZW1 whole entry, looked up, the tested form may be a part): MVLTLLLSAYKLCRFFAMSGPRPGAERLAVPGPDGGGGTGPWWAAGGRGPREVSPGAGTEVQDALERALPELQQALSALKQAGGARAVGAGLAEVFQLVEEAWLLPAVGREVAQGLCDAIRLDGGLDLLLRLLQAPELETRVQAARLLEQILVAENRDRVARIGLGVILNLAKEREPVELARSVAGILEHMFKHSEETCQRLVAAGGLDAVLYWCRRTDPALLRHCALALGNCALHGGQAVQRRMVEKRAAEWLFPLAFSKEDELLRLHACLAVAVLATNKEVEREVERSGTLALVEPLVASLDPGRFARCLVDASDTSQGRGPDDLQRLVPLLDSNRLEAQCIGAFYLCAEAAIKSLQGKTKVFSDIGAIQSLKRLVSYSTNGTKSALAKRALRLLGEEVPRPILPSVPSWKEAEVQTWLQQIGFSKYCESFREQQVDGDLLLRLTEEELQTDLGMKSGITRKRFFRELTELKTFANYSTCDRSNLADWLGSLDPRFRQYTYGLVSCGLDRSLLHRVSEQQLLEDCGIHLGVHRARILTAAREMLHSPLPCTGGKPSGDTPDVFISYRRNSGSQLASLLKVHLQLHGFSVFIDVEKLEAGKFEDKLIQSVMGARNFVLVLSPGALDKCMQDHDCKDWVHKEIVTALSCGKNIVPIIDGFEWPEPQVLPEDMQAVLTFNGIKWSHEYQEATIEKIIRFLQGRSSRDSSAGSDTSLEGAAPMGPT
# [5] = biological target: Mitogen-activated protein kinase 7 (Homo sapiens) (UniProt Q13164); experiment: ERK5 transactivation activators in reporter cells, primary screen, cell-based, HTS (AID 1508626;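 active = luciferase signal above three times the same-plate solvent-only control wells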;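 note: luciferase driven by Gal4-ERK5 fusion binding five Gal4 sites before minimal TATA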); conditions: HeLa Gal4-ERK5 transactivation, 18 h, at 5 µM, stronger effect = higher value
# Chain of Mitogen-activated protein kinase 7 (Homo sapiens) (Q13164 whole entry, looked up, the tested form may be a part): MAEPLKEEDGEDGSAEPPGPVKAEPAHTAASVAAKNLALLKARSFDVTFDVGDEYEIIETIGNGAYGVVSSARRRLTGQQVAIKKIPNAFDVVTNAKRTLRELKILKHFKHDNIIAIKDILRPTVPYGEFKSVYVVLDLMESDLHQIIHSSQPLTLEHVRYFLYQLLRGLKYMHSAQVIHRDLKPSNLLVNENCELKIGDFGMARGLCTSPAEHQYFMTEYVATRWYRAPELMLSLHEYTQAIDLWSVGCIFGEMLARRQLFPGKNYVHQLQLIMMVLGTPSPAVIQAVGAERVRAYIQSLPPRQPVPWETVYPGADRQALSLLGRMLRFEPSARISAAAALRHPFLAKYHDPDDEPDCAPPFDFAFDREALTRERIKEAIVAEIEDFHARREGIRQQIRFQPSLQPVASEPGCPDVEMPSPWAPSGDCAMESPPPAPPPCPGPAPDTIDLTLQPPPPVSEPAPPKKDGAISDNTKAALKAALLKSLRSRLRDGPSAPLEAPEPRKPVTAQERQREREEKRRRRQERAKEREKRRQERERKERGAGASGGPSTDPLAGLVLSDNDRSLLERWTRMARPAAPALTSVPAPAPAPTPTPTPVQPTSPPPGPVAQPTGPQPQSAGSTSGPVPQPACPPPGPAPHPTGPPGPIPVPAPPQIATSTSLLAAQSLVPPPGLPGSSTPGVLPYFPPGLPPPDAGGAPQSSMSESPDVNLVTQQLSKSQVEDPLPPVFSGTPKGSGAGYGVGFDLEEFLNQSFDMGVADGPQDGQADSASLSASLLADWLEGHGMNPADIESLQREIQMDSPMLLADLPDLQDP
# [6] = inhibitors of Cryptococcus chitosan production, flow cytometry, Cibacron Brilliant Red staining (AID 1347148; call rule not given here;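 note: compound exposure lasted three days at 37 degrees C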); conditions: Cryptococcus neoformans chitosan, stronger effect = lower value; at 10 µM unless noted
# [7] = phospholipid biosynthesis inhibitors in animal cells, primary screen, cell-based, LOPAC library, screen 4 (AID 1347384; call rule not given here); conditions: phospholipid biosynthesis inhibition screen, at 10 µM
# [8] = stronger effect = lower value, cell number ratio, induced over uninduced
# [9] = measured here: relative caspase fold change +Dox/-Dox
# [10] = measured here: total cells with miR-34 induction, stronger effect = lower value
# [11] = measured here: total cells without miR-34 induction
# [12] = MELAS cybrid survival, CellTiter-Glo 48 h, stronger effect = higher value
# [13] = Rieske KO mouse fibroblast survival, CellTiter-Glo 72 h
Compound,"fold change [1, 8]","fold change [1, 9]","cell count [1, 10]","cell count [1, 11]","z-score [2, 12]","z-score [2, 13]",z-score [3],remaining NAD [4],luciferase signal [5],fold fluorescence [6],outcome [7]
CCOC(=O)C1=C(C)NC(C)=C(C(=O)OCC)C1c1ccccc1/C=C/C(=O)OC(C)(C)C,0.814 (inactive),0.737,7100,8720,-0.103 (inactive) and 0.874 (inactive),0.213 and 0.0479,-1.98 (inactive),–,–,–,–
OCc1ccccc1O,0.861 (inactive),4.19,10600,12400,–,–,–,10 nM (inactive),28 AU (inactive),–,–
Cc1cc(C)cc(OCC2CNC(=O)O2)c1 (centres undefined),0.878 (inactive),2.33,10800,12400,–,–,–,10 nM (inactive),72 AU (inactive),–,–
COc1cc(C)nc(-n2nc(C)cc2OC)n1,0.917 (inactive) and 1.02 (inactive),1.25 and 2.09,8860 and 9160,9670 and 8950,0.813 (inactive),0.154,0.61 (inactive),–,–,–,–
COc1ccc(C2C(=O)c3ccccc3C2=O)cc1,0.879 (inactive),2.05,11100,12700,–,–,–,10 nM (inactive),172 AU (inactive),–,–
COc1ccc(-c2cc(C(F)F)nn2-c2ccc(S(N)(=O)=O)cc2)cc1F,0.791 (inactive),2.48,10300,13000,–,–,–,10 nM (inactive),44 AU (inactive),–,–
Oc1c(I)cc(I)c2cccnc12,0.894 (inactive),1.48,10900,12200,–,–,–,10 nM (inactive),16 AU (inactive),–,–
O=C1OC(c2ccc(O)cc2)(c2ccc(O)cc2)c2ccccc21,0.823 (inactive),1.14,10900,13200,–,–,–,10 nM (inactive),84 AU (inactive),–,–
COC(=O)CCc1ccc(OCC(O)CNC(C)C)cc1 (centres undefined),0.896 (inactive) and 0.841 (inactive) and 0.908 (inactive),0.838 and 0.901 and 1.51,9510 and 7720 and 9690,10600 and 9170 and 10700,-0.164 (inactive) and -0.834 (inactive) and -0.539 (inactive),-0.149 and -1.1 and -1.41,0.52 (inactive) and 0.07 (inactive),–,–,–,–
NC(=O)c1ccc([N+](=O)[O-])cc1Cl,0.897 (inactive),3.38,11800,13200,–,–,–,10 nM (inactive),180 AU (inactive),–,–
Oc1cccc(O)c1,0.918 (inactive),2.54,12000,13100,–,–,–,10 nM (inactive),20 AU (inactive),–,–
NC[C@H]1O[C@H](O[C@H]2[C@H](O)[C@@H](O[C@H]3O[C@H](CO)[C@@H](O)[C@H](N)[C@H]3O)[C@H](N)C[C@@H]2N)[C@H](N)[C@@H](O)[C@@H]1O,0.901 (inactive),2.25,11700,13000,–,–,–,10 nM (inactive),76 AU (inactive),–,–
CCCCNc1c(C(=O)OCC)c(C)nc2c1cnn2CC,1.09 (inactive) and 0.956 (inactive) and 0.928 (inactive),1.73 and 0.694 and 0.876,9150 and 8740 and 7780,8430 and 9140 and 8370,2.27 (active),1.7,0.17 (inactive) and 0.34 (inactive),–,–,–,–
Cc1cc2nc3c(=O)[nH]c(=O)nc-3n(C[C@H](O)[C@H](O)[C@H](O)CO)c2cc1C,0.873 (inactive),1.61,7920,9080,–,–,–,10 nM (inactive),80 AU (inactive),–,–
CN(C)CCCSc1ccccc1NC(=O)/C=C/c1ccccc1,0.891 (inactive) and 1.14 (inactive),0.895 and 0.508,7810 and 9010,8770 and 7880,0.109 (inactive),-0.0543,-0.09 (inactive) and 0.525 (inactive),–,–,–,–
Nc1ccc(C(=O)O)cc1,0.846 (inactive),0.809,10600,12500,–,–,–,10 nM (inactive),40 AU (inactive),–,–

Compound,"fold change [1, 8]","fold change [1, 9]","cell count [1, 10]","cell count [1, 11]","z-score [2, 12]","z-score [2, 13]",z-score [3],remaining NAD [4],luciferase signal [5],fold fluorescence [6],outcome [7]
CCCCCCc1ccc(O)cc1O,0.901 (inactive),1.55,11000,12200,–,–,–,10 nM (inactive),20 AU (inactive),–,–
CC(=O)NO,0.922 (inactive),0.946,11300,12300,–,–,–,10 nM (inactive),52 AU (inactive),–,–
CCC(=O)O[C@H]1[C@H](O[C@@H]2[C@@H](C)[C@H](O[C@H]3C[C@@](C)(OC)[C@@H](O)[C@H](C)O3)[C@@H](C)C(=O)O[C@H](CC)[C@@](C)(O)[C@H](O)[C@@H](C)C(=O)[C@H](C)C[C@@]2(C)O)O[C@H](C)C[C@@H]1N(C)C,0.893 (inactive),3.7,11600,12900,–,–,–,10 nM (inactive),180 AU (active),–,–
COc1ccc(CN(CCN(C)C)c2ncccn2)cc1,0.86 (inactive),3.03,11900,13800,–,–,–,10 nM (inactive),60 AU (inactive),–,–
CNCCCCOc1ccccc1Cc1ccccc1,0.954 (inactive) and 0.995 (inactive),1.55 and 0.924,7470 and 8010,7840 and 8050,–,–,-1.31 (inactive) and -0.275 (inactive),–,–,–,–
CC(=O)Nc1ccc(S(=O)(=O)Nc2ccc([N+](=O)[O-])cc2)cc1,0.908 (inactive),3.51,11400,12500,–,–,–,10 nM (inactive),24 AU (inactive),–,–
CCOC(N)=O,0.875 (inactive),3.55,11200,12800,–,–,–,10 nM (inactive),24 AU (inactive),–,–
Cc1cc(O)cc(C)c1Cl,0.933 (inactive),1.14,10100,10800,–,–,–,10 nM (inactive),32 AU (inactive),–,–
Cc1cccc(C(=O)O)c1O,0.963 (inactive),0.915,8670,9000,–,–,–,10 nM (inactive),68 AU (inactive),–,–
COc1cc2c(cc1OC)-c1cc(=Nc3c(C)cc(C)cc3C)n(C)c(=O)n1CC2,–,–,–,–,1.02 (inactive),1.81,-0.95 (inactive) and -0.575 (inactive) and 0.465 (inactive),–,–,11.7 [at 123.3 µM] (inactive),inactive
O=C1C(O)=C(O)C(=O)C(O)=C1O,0.863 (inactive) and 0.913 (inactive),1.35 and 4.01,9350 and 12000,10800 and 13100,–,–,–,10 nM (inactive),20 AU (inactive),–,–
O=C1CC2(CCCC2)CC(=O)N1CCNCC1COc2ccccc2O1 (centres undefined),0.839 (inactive) and 0.901 (inactive),1.72 and 0.868,8960 and 8470,10700 and 9400,–,–,0.655 (inactive) and -0.78 (inactive),–,–,–,–
C=CCc1ccc(O)c(OC)c1,0.949 (inactive),0.583,11000,11600,–,–,–,10 nM (inactive),12 AU (inactive),–,–
"Cc1c2oc3c(C)ccc(C(=O)N[C@@H]4C(=O)N[C@H](C(C)C)C(=O)N5CCC[C@H]5C(=O)N(C)CC(=O)N(C)[C@@H](C(C)C)C(=O)O[C@@H]4C)c3nc-2c(C(=O)N[C@@H]2C(=O)N[C@H](C(C)C)C(=O)N3CCC[C@H]3C(=O)N(C)CC(=O)N(C)[C@@H](C(C)C)C(=O)O[C@@H]2C)c(N)c1=O (I: T[dV]P[Sar][NMeV] / II: T[dV]P[Sar][NMeV]; ester I:1-I:C, II:1-II:C; linker I:N-II:N via Actinocin(9to1))",–,–,–,–,–,–,–,10 nM (inactive),16 AU (inactive),23.3 [at 107.6 µM] (inactive),–
NCC1CCC(C(=O)Oc2ccc(CCC(=O)O)cc2)CC1 (centres undefined),0.97 (inactive),1.97,9870,10200,–,–,0.62 (inactive),–,–,–,–
O=C(c1ccc(F)cc1)C1CCN(CCn2c(=S)[nH]c3ccccc3c2=O)CC1,0.921 (inactive) and 0.889 (inactive),1.65 and 1.01,8480 and 7360,9210 and 8290,–,–,-0.715 (inactive) and -0.61 (inactive),–,–,–,–
